Results filed as inconclusive are left out. The source made the active and inactive calls. The calls were made as follows: active = hit-call score of the fitted dose curve at least 0.9, where 1 is the maximum; inconclusive = response in the unintended direction; inactive = score below 0.9.
Target: Cellular tumor antigen p53 (Homo sapiens) (UniProt P04637)
Assay: TOX21_p53_BLA_p4_ratio: Tox21 HCT-116 p53 Agonism Beta-lactamase Assay, Ratio, Phase 4 (AID 2283601)
Outline: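 Signal is the blue/green (460nm/530nm) ratio of cleaved versus uncleaved CCF4-AM substrate, read after 2 h substrate loading. Cells were HCT116 carrying the p53-responsive beta-lactamase reporter, dosed 16 h at 37C, 5% CO2; CellTiter-Glo measured in parallel.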

Chain of Cellular tumor antigen p53 (Homo sapiens) (P04637 whole entry, looked up): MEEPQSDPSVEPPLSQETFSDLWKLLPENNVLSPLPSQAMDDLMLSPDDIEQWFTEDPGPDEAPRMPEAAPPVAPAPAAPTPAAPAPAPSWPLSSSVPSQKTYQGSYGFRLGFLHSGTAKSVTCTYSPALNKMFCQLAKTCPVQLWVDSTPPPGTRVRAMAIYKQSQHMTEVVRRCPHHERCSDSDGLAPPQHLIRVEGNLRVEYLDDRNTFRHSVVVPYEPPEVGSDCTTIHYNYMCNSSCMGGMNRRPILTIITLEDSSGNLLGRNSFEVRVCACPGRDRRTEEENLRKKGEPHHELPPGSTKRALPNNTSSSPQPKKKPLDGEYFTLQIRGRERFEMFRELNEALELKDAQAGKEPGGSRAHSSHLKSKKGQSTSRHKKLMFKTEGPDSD

Row | SMILES | outcome
1 | CC(=O)CC(=O)Nc1ccc(S(=O)(=O)O)cc1 | inactive
2 | Cc1ccc(C(C)(C)c2ccc(C)cc2)cc1 | inactive
3 | COc1cc(C[C@@H]2NCCc3cc(O)c(O)cc32)cc(OC)c1OC | inactive
4 | CCCCOc1ccc(OCCCN2CCOCC2)cc1 | inactive
5 | C=CCCCCCCCCCCC | inactive
6 | CCCCCCCCCCCCCCCC(=O)O[C@@H]1CC(C)=C(/C=C/C(C)=C/C=C/C(C)=C/C=C/C=C(C)/C=C/C=C(C)/C=C/C2=C(C)C[C@@H](OC(=O)CCCCCCCCCCCCCCC)CC2(C)C)C(C)(C)C1 | inactive
7 | Cc1ccc(N)nc1 | inactive
8 | CCCCOC(=O)C(=O)OCCCC | inactive
9 | CCCCNC(=O)NCCCC | inactive
10 | N[C@H]1CN(c2c(F)cc3c(=O)c(C(=O)O)cn(C4C[C@H]4F)c3c2Cl)CC12CC2 (stereo partly specified) | inactive
11 | CC1=C(/C=C/C(C)=C/C=C/C(C)=C/C=C/C=C(C)/C=C/C=C(C)/C=C/C2=C(C)C(=O)CCC2(C)C)C(C)(C)CCC1=O | inactive
12 | CCc1ccc(Br)cc1 | inactive
13 | CN=C(NC#N)Nc1ccc(C2=NNC(=O)CC2C)cc1 (stereo unspecified) | inactive
14 | CC(C)(CCl)c1ccccc1 | inactive
15 | O=C(Cn1c(=O)sc2ccc(Cl)cc21)N1CCN(CCO)CC1 | inactive
16 | CC(=O)c1cnccn1 | inactive
17 | CCC=C1OC(=O)c2ccccc21 | inactive
18 | CCNS(=O)(=O)c1ccc(C)cc1 | inactive
19 | COc1cc2c(cc1OC)C(C(C(=O)N(CCc1ccc(OC)c(OC)c1OC)CCc1ccc(OC)c(OC)c1OC)c1ccccc1)=NCC2 (stereo unspecified) | inactive
20 | Cc1cc([N+](=O)[O-])ccc1N | inactive
21 | Cn1cnc2ncnc(N)c21 | inactive
22 | CO[C@H]1O[C@@H]2O[C@@]3(C)CC[C@H]4[C@H](C)CC[C@@H]([C@H]1C)[C@@]24OO3 | inactive
23 | O=S(=O)(O)c1cccc(S(=O)(=O)O)c1 | inactive
24 | c1ccc2c(c1)ccc1c3ccccc3ccc21 | inactive
25 | O=C(O)c1ccc(NC(=O)[C@H](Cc2ccc(O)cc2)NC(=O)c2ccccc2)cc1 | inactive
26 | Oc1ccc(CCNCCCCCCNCCc2ccccc2)cc1O | inactive

Source: PubChem BioAssay (EPA / NIEHS)
